Results as given in PubChem BioAssay (NCATS).
Inconclusive results are not listed. A call without a number means that no potency is given here. The source made the active and inactive calls. Calls come from the whole dose curve; as a rule, active = well fitted cell-killing curve with a large enough effect; inconclusive = small, poorly fitted or top-dose-only effect; inactive = flat fitted curve, though single readings scatter.

Assay: qHTS of pediatric cancer cell lines to identify multiple opportunities for drug repurposing: Primary screen for control Hh wild type fibroblast cells (AID 1347106); note: nearly all actives have a fitted effect of over 55% in size
Conditions: Hh wild-type fibroblast viability, CellTiter-Glo luminescence, 48 h; series mostly up to 46 µM
Description: Drug repurposing or repositioning has been offered as a strategy for drug development in oncology programs. This approach has special potential for childhood cancers and other rare or orphan diseases, where the expected return on new drug development has been a disincentive to pharmaceuticals.
In this project we exploit the poly-pharmacology of drugs to discover new indications via phenotypic screening of a panel of 19 well-characterized cell lines derived from solid tumors seen in children and adolescents. The goal is to identify approved drugs with previously unrecognized anticancer properties that has the potential to reveal new mechanisms and biological processes involved in carcinogenesis or drug resistance. We employed a titration-based paradigm (quantitative high-throughput screening or qHTS), where all compounds were tested at multiple concentrations for their effect on cell viability. Concentration-response curves (CRCs) were derived directly from the primary screen, and both potency and efficacy values were used to identify compounds with robust bioactivity profiles. We screened the NIH Chemical Genomics Center (NCGC) Pharmaceutical Collection (NPC) and Mechanism Interrogation Plate (MIPE) small molecule collections of approved and investigational compounds against these cell lines; and measured metabolically active cells after 48 hours of compound treatment as a proxy for cell viability.
Assay Submitter: Nathalia J. Martinez, National Center for Advancing Translational Sciences, National Institutes of Health, Rockville, MD, USA; email: natalia.martinez@nih.gov
[1] Shen, M et al. Quantitative high-throughput phenotypic screening of pediatric cancer cell lines identifies multiple opportunities for drug repurposing. Oncotarget 2017 Dec 19;9(4):4758-4772. PMID 29435139.
The cells were obtained from University of North Carolina (UNC), Pediatric Preclinical Testing Program (PPT), and Coriell Institute (CI).
qHTS cell viability assay:
Cells were assayed in growth media at a density of 500-1,000 cells/well. Five microliters of cells were dispensed into 1,536-well, white, solid-bottom, TC-treated plates (Greiner Bio One) using a multidrop dispenser and incubated at 37 degrees C, 5% CO2, under a humidified atmosphere for 5 hours. Twenty-three nanoliters of compounds and controls (neutral control DMSO or positive control bortezomib at final concentration of 2.3 µM) were subsequently transferred by Kalypsys pintool. For primary screens, the MIPE collection was tested at 11-point dilutions (final concentrations range from 0.78 nM to 46 µM) and the NPC collection at 8-point dilutions (final concentrations range from 0.59 nM to 46 µM). Compounds tested in follow-up screens were assayed at 11-point dilutions. Cells were incubated for 48 hours, followed by addition of 3 µL of CellTiter-Glo (Promega). After a 15 min incubation at room temperature, samples were analyzed for luminescence intensity using a ViewLux High-throughput CCD imager equipped with clear filters.
Potency is the fitted concentration of half-maximal effect.

SMILES	Potency
CCOCCn1c(N2CCCN(C)CC2)nc2ccccc21	inactive
CCCCC(CC)CN1CN(CC(CC)CCCC)CC(C)(N)C1 (stereo not given)	inactive
Cc1cccc(C)c1NC(=O)CN1CCCC1	inactive
NC(N)=NN=C(/C=C/c1ccc([N+](=O)[O-])o1)/C=C/c1ccc([N+](=O)[O-])o1	21.1 µM (active)
COP(=O)(OC)OC(c1ccc(Cl)cc1)P(=O)(OC)OC (stereo not given)	inactive
c1ccc(CC2=NCCN2)cc1	inactive
NS(=O)(=O)c1cc(C(=O)O)cc(N2CCCC2)c1Oc1ccccc1	inactive
O=C(O)P(=O)(O)O	inactive
CC(=O)NCCCCCC(=O)O	inactive
Cc1ccccc1OCC(O)CO (stereo not given)	inactive
NC(=S)N/N=C/c1cccnc1	inactive
O=C(O)C(Cc1cc(I)c(O)c(I)c1)c1ccccc1 (stereo not given)	inactive
OC(C#CCN1CCCC1)(c1ccccc1)c1ccccc1	inactive
CC(=O)N[C@@H](CCC(=O)O)C(=O)O	inactive
Nc1ccc(C(=O)NCC(=O)O)cc1	inactive
O=C(N/N=C/c1ccc([N+](=O)[O-])o1)c1ccc(O)cc1	inactive
CC(=O)Nc1ccc(OC(=O)c2ccccc2OC(C)=O)cc1	inactive
CC(C)n1c(/C=C/[C@@H](O)C[C@@H](O)CC(=O)O)c(-c2ccc(F)cc2)c2ccccc21	inactive
CNCCc1ccccn1	inactive
CC(C)CCCC(C)N (stereo not given)	inactive

SMILES	Potency
NCc1ccccc1Sc1ccccc1CO	inactive
COc1cc(C(=O)NCc2ccc(OCCN(C)C)cc2)cc(OC)c1OC	inactive
CCCCCCCCCCCCCCCCO	inactive
Cc1ccc(S(=O)(=O)NC(=O)NC2CCCC2)cc1	inactive
CN1CCN(C2=Nc3ccccc3Sc3ccc(Cl)cc32)CC1	inactive
O=C1c2cccc3c2[C@H](CCC3)CN1[C@@H]1CN2CCC1CC2	inactive
CC[N+](C)(CC)CCOC(=O)C(O)(c1ccccc1)C1CCCCC1 (stereo not given)	inactive
O=[N+]([O-])c1cccc(S(=O)(=O)NCCNS(=O)(=O)c2cccc([N+](=O)[O-])c2)c1	inactive
CC(=O)Nc1ccc(CC(=O)O)cc1	inactive
O=c1[nH]c(=O)n([C@H]2C[C@H](O)[C@@H](CO)O2)cc1F	inactive
CCN(CC)CCOC(=O)C(Cc1cccc2ccccc12)CC1CCCO1 (stereo not given)	inactive
COc1cc(O)c(C(=O)c2ccccc2)cc1S(=O)(=O)O	inactive
CC(C)(Cc1c[nH]c2ccccc12)NCC(O)COc1ccccc1C#N (stereo not given)	inactive
CC(C(=O)O)c1cccc(Oc2ccccc2)c1 (stereo not given)	inactive
CN(C)CCN1C(=O)c2ccccc2N(C)c2ccccc21	inactive
COc1ccc(C(Cl)=C(c2ccc(OC)cc2)c2ccc(OC)cc2)cc1	inactive
OC1C(O)C(O)C(O)C(O)C1O (stereo not given)	inactive
Cc1nc(-c2ccc(Cl)cc2)oc1COC(C)(C)C(=O)O	inactive
O=C(CN1CCN(Cc2ccc3c(c2)OCO3)CC1)N1c2ccccc2Sc2ccccc21	inactive
CN(C)CCC[C@@]1(c2ccc(F)cc2)OCc2cc(C#N)ccc21	inactive
